Where “and” joins values, the source holds several entries; their conditions need not be identical. Identical values can stand only once. Out of some 5,500 compounds screened, about 2,000 (36%) were called active. Roughly 18% stayed inconclusive and do not appear here. Cut-off read from the data, not from the text of the source: active = normalized growth mostly below about 0.91 (no sharp cut-off); inconclusive = no clear call, values can overlap the other calls; inactive = mostly above about 0.92. The list shows a part of the results.
Assay: chemical genetic growth profiling, strain panel (AID 1159580);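 note: tested at 20 µM; growth read once vehicle control cultures reached saturation at 30 °C; 1 = growth at the plate median or of vehicle wells; lower values mean less growth of the strain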
Settings: S. cerevisiae deletion strains, growth OD
[1] = locus YAL013W, strain DEP1, stronger effect = lower value
[2] = locus YMR307W, strain GAS1, stronger effect = lower value
[3] = locus YNL128W, strain TEP1, stronger effect = lower value

Measured: normalized growth

NO
inactive: [1] 0.994 | locus YAL040C, strain CLN3, stronger effect = lower value 0.946 | locus YCL061C, strain MRC1 (second series), stronger effect = lower value 1.01 | locus YDR363W, strain ESC2, stronger effect = lower value 0.997 | locus YER002W, strain NOP16, stronger effect = lower value 1.01 | locus YGR229C, strain SMI1, stronger effect = lower value 1.1 | locus YJR075W, strain HOC1, stronger effect = lower value 1.02 | locus YMR263W, strain SAP30, stronger effect = lower value 1.01 | [2] 1.02 | [3] 0.998 | locus YNL153C, strain GIM3, stronger effect = lower value 0.988 | locus YNL175C, strain NOP13, stronger effect = lower value 1.01 | locus YNL197C, strain WHI3, stronger effect = lower value 0.976 | locus YNL224C, strain SQS1, stronger effect = lower value 1 | locus YOR083W, strain WHI5 (second series), stronger effect = lower value 0.946 | locus YPL055C, strain LGE1, stronger effect = lower value 1.01 | locus YPL241C, strain CIN2, stronger effect = lower value 1

COC(=O)C[C@H]1C(C)(C)C(=O)[C@@H]2CC3C4=CC(=O)O[C@@H](c5ccoc5)[C@]4(C)CCC3[C@@]1(C)C2=O (stereo not given in full)
inactive: [1] 0.98 | locus YAL021C, strain ccr4, stronger effect = lower value 0.967 | locus YAL026C, strain drs2, stronger effect = lower value 0.969 | locus YAL030W, strain snc1, stronger effect = lower value 0.979 | locus YBL061C, strain skt5, stronger effect = lower value 0.985 | locus YBR009C, strain hhf1, stronger effect = lower value 0.985 | locus YBR021W, strain FUR4, stronger effect = lower value 0.998 | locus YBR023C, strain chs3, stronger effect = lower value 0.99 | locus YBR171W, strain sec66, stronger effect = lower value 0.995 | locus YBR229C, strain ROT2, stronger effect = lower value 0.944 | locus YBR231C, strain swc5, stronger effect = lower value 0.998 | locus YBR279W, strain paf1, stronger effect = lower value 0.996 | locus YCL011C, strain gbp2, stronger effect = lower value 0.988 | locus YCL016C, strain dcc1, stronger effect = lower value 0.989 | locus YCL029C, strain bik1, stronger effect = lower value 0.973 | locus YCL061C, strain MRC1, stronger effect = lower value 0.976 | locus YCL069W, strain vba3, stronger effect = lower value 0.99 | locus YCR088W, strain abp1, stronger effect = lower value 0.98 | locus YDL005C, strain med2, stronger effect = lower value 0.978 | locus YDL035C, strain GPR1, stronger effect = lower value 0.959 | locus YDL040C, strain nat1, stronger effect = lower value 0.99 | locus YDL074C, strain BRE1, stronger effect = lower value 0.954 | locus YDL101C, strain DUN1, stronger effect = lower value 0.987 | locus YDL185W, strain tfp1, stronger effect = lower value 0.954 | locus YDL192W, strain arf1, stronger effect = lower value 0.985 | locus YDR001C, strain nth1, stronger effect = lower value 0.975 | locus YDR069C, strain doa4, stronger effect = lower value 0.977 | locus YDR101C, strain arx1, stronger effect = lower value 0.985 | locus YDR137W, strain rgp1, stronger effect = lower value 0.947 | locus YDR159W, strain sac3, stronger effect = lower value 0.97 | locus YDR162C, strain NBP2, stronger effect = lower value 0.96 | locus YDR195W, strain ref2 0.972 | locus YDR297W, strain sur2, stronger effect = lower value 1.05 | locus YDR318W, strain mcm21, stronger effect = lower value 0.98 | locus YDR334W, strain swr1, stronger effect = lower value 0.972 | locus YDR335W, strain msn5, stronger effect = lower value 0.983 | locus YDR388W, stronger effect = lower value 0.988 | locus YDR392W, strain spt3, stronger effect = lower value 0.993 | locus YDR502C, strain sam2, stronger effect = lower value 0.995 | locus YEL003W, strain gim4, stronger effect = lower value 0.989 | locus YEL037C, strain rad23, stronger effect = lower value 0.985 | locus YEL061C, strain CIN8 (second series), stronger effect = lower value 0.982 | locus YEL061C, strain CIN8, stronger effect = lower value 0.978 | locus YER015W, strain faa2, stronger effect = lower value 0.999 | locus YER016W, strain bim1, stronger effect = lower value 0.985 | locus YER110C, stronger effect = lower value 0.964 | locus YER111C, strain swi4, stronger effect = lower value 0.978 | locus YER155C, strain BEM2 (second series), stronger effect = lower value 0.978 | locus YER155C, strain BEM2, stronger effect = lower value 0.995 | locus YER167W, strain BCK2, stronger effect = lower value 0.978 | locus YFR010W, strain ubp6, stronger effect = lower value 0.964 | locus YGL078C, strain dbp3, stronger effect = lower value 0.97 | locus YGL086W, strain mad1, stronger effect = lower value 0.975 | locus YGL167C, strain pmr1, stronger effect = lower value 0.977 | locus YGL173C, strain kem1, stronger effect = lower value 0.982 | locus YGL227W, strain vid30, stronger effect = lower value 0.99 | locus YGL240W, strain doc1, stronger effect = lower value 1 | locus YGL248W, strain PDE1, stronger effect = lower value 0.971 | locus YGL253W, strain hxk2, stronger effect = lower value 0.98 | locus YGR135W, strain pre9, stronger effect = lower value 1.04 | locus YGR252W, strain gcn5, stronger effect = lower value 1.04 | locus YHR013C, strain ard1, stronger effect = lower value 0.983 | locus YHR027C, strain rpn1, stronger effect = lower value 0.979 | locus YHR030C, strain SLT2, stronger effect = lower value 0.979 and 0.991 | locus YHR079C, strain IRE1 (second series), stronger effect = lower value 0.969 | locus YHR079C, strain IRE1, stronger effect = lower value 0.979 | locus YHR094C, strain hxt1, stronger effect = lower value 0.97 | locus YHR129C, strain ARP1, stronger effect = lower value 0.987 | locus YHR142W, strain chs7, stronger effect = lower value 0.983 | locus YHR200W, strain rpn10, stronger effect = lower value 0.981 | locus YIL066C, strain RNR3, stronger effect = lower value 0.952 | locus YIL073C, strain SPO22, stronger effect = lower value 0.957 | locus YIL125W, strain kgd1, stronger effect = lower value 0.982 | locus YIR030C, strain dcg1, stronger effect = lower value 0.985 | locus YJL092W, strain hpr5, stronger effect = lower value 0.981 | locus YJL095W, strain BCK1 (second series), stronger effect = lower value 0.983 | locus YJL095W, strain BCK1, stronger effect = lower value 1.01 and 0.983 | locus YJL115W, strain asf1, stronger effect = lower value 0.964 | locus YJL129C, strain trk1, stronger effect = lower value 0.965 | locus YJL134W, strain LCB3, stronger effect = lower value 0.97 | locus YJL154C, strain vps35, stronger effect = lower value 0.99 | locus YJL164C, strain tpk1, stronger effect = lower value 0.988 | locus YJL166W, strain qcr8, stronger effect = lower value 0.989 | locus YJL168C, strain set2, stronger effect = lower value 0.991 | locus YJL187C, strain SWE1 (second series), stronger effect = lower value 0.993 | locus YJL187C, strain SWE1, stronger effect = lower value 0.998 | locus YJR066W, strain TOR1, stronger effect = lower value 0.943 | locus YKL009W, strain mrt4, stronger effect = lower value 0.956 | locus YKL068W, stronger effect = lower value 0.979 | locus YKL085W, strain MDH1 (second series), stronger effect = lower value 0.986 | locus YKL085W, strain MDH1, stronger effect = lower value 0.986 | locus YKL160W, strain elf1, stronger effect = lower value 0.992 | locus YKL190W, strain CNB1, stronger effect = lower value 0.98 | locus YKR001C, strain vps1, stronger effect = lower value 0.979 | locus YKR026C, strain gcn3, stronger effect = lower value 0.984 | locus YKR091W, strain srl3, stronger effect = lower value 0.984 | locus YLL001W, strain dnm1, stronger effect = lower value 0.979 | locus YLL026W, stronger effect = lower value 0.982 | locus YLL041C, strain sdh2, stronger effect = lower value 0.978 | locus YLR027C, strain aat2, stronger effect = lower value 1 | locus YLR039C, strain RIC1, stronger effect = lower value 0.902 | locus YLR058C, strain SHM2, stronger effect = lower value 0.961 | locus YLR102C, strain apc9, stronger effect = lower value 0.979 | locus YLR113W, strain HOG1, stronger effect = lower value 1 | locus YLR221C, strain rsa3, stronger effect = lower value 0.992 | locus YLR258W, strain gsy2, stronger effect = lower value 0.981 | locus YLR262C, strain YPT6 (second series), stronger effect = lower value 0.982 | locus YLR262C, strain YPT6, stronger effect = lower value 0.916 | locus YLR268W, strain sec22, stronger effect = lower value 0.997 | locus YLR320W, strain mms22, stronger effect = lower value 0.982 | locus YLR330W, strain CHS5, stronger effect = lower value 0.983 | locus YLR342W, strain FKS1 (second series), stronger effect = lower value 1.02 | locus YLR342W, strain FKS1, stronger effect = lower value 0.99 | locus YLR357W, strain rsc2, stronger effect = lower value 0.977 | locus YLR370C, strain arc18, stronger effect = lower value 0.987 | locus YLR371W, strain rom2, stronger effect = lower value 0.981 | locus YLR384C, strain iki3, stronger effect = lower value 0.983 | locus YLR418C, strain cdc73, stronger effect = lower value 1 | locus YML016C, strain PPZ1, stronger effect = lower value 0.978 | locus YML032C, strain rad52, stronger effect = lower value 0.945 | locus YML120C, strain ndi1, stronger effect = lower value 0.992 | locus YML124C, strain tub3, stronger effect = lower value 0.994 | locus YMR058W, strain fet3, stronger effect = lower value 0.969 | locus YMR078C, strain ctf18, stronger effect = lower value 0.958 | locus YMR125W, strain sto1, stronger effect = lower value 0.973 | locus YMR129W, stronger effect = lower value 0.993 | locus YMR205C, strain PFK2, stronger effect = lower value 0.977 | locus YMR223W, strain ubp8, stronger effect = lower value 1 | locus YMR231W, strain pep5, stronger effect = lower value 0.968 | [2] 1.01 | locus YNL067W, strain RPL9B, stronger effect = lower value 1.01 | locus YNL071W, strain lat1, stronger effect = lower value 0.979 | [3] 0.945 | locus YNL183C, strain NPR1, stronger effect = lower value 0.972 | locus YNL209W, strain ssb2, stronger effect = lower value 0.989 | locus YNL233W, strain BNI4, stronger effect = lower value 1.02 | locus YNL248C, strain rpa49, stronger effect = lower value 0.967 | locus YNL250W, strain rad50, stronger effect = lower value 0.98 | locus YNL271C, strain bni1, stronger effect = lower value 0.976 | locus YNL298W, strain CLA4, stronger effect = lower value 0.962 | locus YNL307C, strain MCK1, stronger effect = lower value 0.978 | locus YNL322C, strain KRE1 (second series), stronger effect = lower value 0.995 | locus YNL322C, strain KRE1, stronger effect = lower value 0.981 | locus YNR049C, strain mso1, stronger effect = lower value 0.976 | locus YNR052C, strain pop2, stronger effect = lower value 0.989 | locus YOL006C, strain TOP1, stronger effect = lower value 0.934 | locus YOL012C, strain htz1 0.856 | locus YOL147C, strain pex11, stronger effect = lower value 0.969 | locus YOR001W, strain rrp6, stronger effect = lower value 0.962 | locus YOR061W, strain CKA2, stronger effect = lower value 0.964 | locus YOR069W, strain VPS5, stronger effect = lower value 0.988 | locus YOR070C, strain gyp1, stronger effect = lower value 0.982 | locus YOR080W, strain dia2, stronger effect = lower value 0.983 | locus YOR083W, strain WHI5, stronger effect = lower value 0.989 | locus YOR106W, strain vam3, stronger effect = lower value 0.99 | locus YOR136W, strain idh2, stronger effect = lower value 0.971 | locus YOR144C, strain elg1, stronger effect = lower value 0.996 | locus YOR184W, strain ser1, stronger effect = lower value 0.948 | locus YOR231W, strain MKK1, stronger effect = lower value 0.984 | locus YOR265W, strain rbl2, stronger effect = lower value 0.986 | locus YOR270C, strain vph1, stronger effect = lower value 0.925 | locus YOR290C, strain snf2, stronger effect = lower value 1 | locus YOR316C, strain cot1, stronger effect = lower value 0.982 | locus YPL051W, strain arl3, stronger effect = lower value 1.03 | locus YPL078C, strain atp4, stronger effect = lower value 0.985 | locus YPL106C, strain sse1, stronger effect = lower value 0.994 | locus YPL240C, strain hsp82, stronger effect = lower value 0.984 | locus YPL256C, strain CLN2, stronger effect = lower value 0.967 | locus YPR119W, strain clb2, stronger effect = lower value 0.99 | locus YPR141C, strain kar3, stronger effect = lower value 0.988 | locus YPR163C, strain tif3, stronger effect = lower value 0.985 | locus YPR167C, strain met16, stronger effect = lower value 0.982 | strain wtn01, stronger effect = lower value 0.967
